hcDAF12 agonist = activators of H. contortus DAF-12 nuclear receptor; activation, % at 6.8 µM; hit rate 1.4% among 370,000; HEK293 hcDAF-12 lit1-tk-luc reporter, luminescence; 0% DMSO, 100% Δ7-dafachronic acid;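 active = activation above the mean of all tested compounds plus 3 SD, cut at about 5.5% in these data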
ssDAF-12 act = S. stercoralis DAF-12 activation, primary screen | HEK293 ssDAF-12/GRIP1 lit1-tk-luc reporter, luminescence; % of 3 µM dafachronic acid response | activation, % at 6.8 µM | hit rate 1% among 370,000 | AID 652126;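 active = activation above the mean over all tested compounds plus 3 SD, cut at about 0.9% in these data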
AHR activator = activators of human aryl hydrocarbon receptor; P35869; AHR-responsive luciferase reporter cells, luminescence; activation, % at 5 µM; hit rate 2.5% among 320,000; AID 2796; in the data active = activation above about 47%
hgDAF-12 ag = agonists of H. glycines DAF-12 nuclear receptor | HEK293 GAL4-hgDAF12 UAS-luciferase reporter, agonist luminescence; normalized to butyrate control | activation, % at 6.8 µM | hit rate 1.8% among 370,000 | AID 687014;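 active = activation above a cutoff set at the mean of all screened compounds plus 3 SD, cut at about 10% in these data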
DAX1 inh-1 = DAX1 (NR0B1) inhibition, primary screen; AID 652010; hit rate 1.1% among 370,000; inhibition, % at 6.8 µM; HEK293T StAR-luciferase reporter, SF-1/DAX-1 repression relief;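 active = inhibition above the mean over all tested compounds plus 3 SD, cut at about 3.6% in these data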;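 also: higher inhibition means more luminescence from relief of DAX-1 repression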
DAX1 inh-2 = NR0B1 (DAX1) inhibition; HEK293 Gal4-DAX1 luciferase reporter, luminescence; AID 504766; P51843; hit rate 0.99% among 340,000; inhibition, % at 6.75 µM;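 active = inhibition above the mean over all tested compounds plus 3 SD, cut at about 4.2% in these data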;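 also: inhibition shows as a rise in luminescence from relieved DAX1 repression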
Target sequence (P51843 207-470 limits assumed): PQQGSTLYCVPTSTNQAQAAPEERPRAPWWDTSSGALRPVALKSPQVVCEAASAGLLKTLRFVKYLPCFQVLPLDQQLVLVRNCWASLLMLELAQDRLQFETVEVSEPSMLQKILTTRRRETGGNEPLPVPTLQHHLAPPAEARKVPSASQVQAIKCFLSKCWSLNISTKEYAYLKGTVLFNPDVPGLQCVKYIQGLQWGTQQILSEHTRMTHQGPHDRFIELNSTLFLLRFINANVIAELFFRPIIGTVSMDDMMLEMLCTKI
Each line names hits and unclear results; the compound was inactive in the other large screens. Sampled rows, rich in hits. Any-hit rate of the full collection: about 5.7%.

CC1(C)CC(=O)C2=C(C1)Nc1cc3c(cc1C2c1ccc2c(c1)OCO2)OCO3 (configuration not stated)	DAX1 inh-2 5.3
COc1ccc(Cc2nc3ccc(C(=O)N(C)C(C)c4ccon4)cc3o2)cc1 (configuration not stated)	none
O=C(CN1CCC(NC(=O)NC2CCCC2)CC1)Nc1ccc2c(c1)OCCO2	none (no result: AHR activator, DAX1 inh-2)
COc1ccc(CCNC(=O)C(=O)NCc2ccc(Cl)cc2)cc1OC	none
C=CCn1c(=O)c(C(=O)Nc2ccccc2O)c(O)c2ccccc21	ssDAF-12 act 1.0, AHR activator 63
COc1ccc(C(=O)NCCSc2ccccn2)cc1	hcDAF12 agonist 6.4, hgDAF-12 ag 12
NC(=O)C1CCN(C(=S)c2ccc(-c3ccc(Br)cc3)o2)CC1	hgDAF-12 ag 11.9 (no result: DAX1 inh-2)
O=c1oc2ccccc2cc1-c1cn2ccccc2n1	AHR activator 76
CC1CC(C)CN(c2oc(Cc3ccccc3)nc2C#N)C1 (configuration not stated)	none
Cc1cccc(S(=O)(=O)NNC(=O)c2cc(-c3ccc(F)cc3)nc3ccccc23)c1	DAX1 inh-2 4.3
CCOC(=O)c1oc2ccc(CNC3CCCCC3)c(Cl)c2c1C	none
Cc1ccc2nc(-c3cccc(Cl)c3)c(Cc3cccc(Cl)c3)n2c1	none (no result: AHR activator, DAX1 inh-2)
Cn1c(/N=C/c2cccs2)nc2ccccc21	hcDAF12 agonist 5.8
Cc1cc(OCC(=O)N2CCC(C(N)=O)CC2)c2c(C)cc(=O)oc2c1	DAX1 inh-2 7.5
Cc1nc(-c2ccccc2)cc(-c2ccccc2)n1	none
COc1ccc(NS(=O)(=O)NC(=O)c2c[nH]c3ccccc23)cc1	hcDAF12 agonist 5.8
CCOC(=O)CSc1nc2c([nH]c3ccccc32)c(=O)n1C	none
CC(NC(=O)CC1Nc2ccccc2NC1=O)c1ccccc1 (configuration not stated)	none
N#CCSc1ncccc1-c1nc2ccccc2[nH]1	AHR activator 73
O=C1CN(c2ccccc2)C(=S)N1C(=O)c1ccccc1	hcDAF12 agonist 5.7, hgDAF-12 ag 11.4, DAX1 inh-2 5.8
C#CCNC(=O)C1=C[C@@H](c2cn(C(C)=O)c3ccccc23)C[C@@H](OCCCCO)O1	AHR activator 65
CC(NC(=O)C1CCC(CNc2c(N3CCCCC3)c(=O)c2=O)CC1)c1ccccc1 (configuration not stated)	DAX1 inh-2 5.8
Cc1cc[n+](C2=C([O-])c3ccccc3C(=O)/C2=N\S(=O)(=O)c2cccs2)cc1C	DAX1 inh-2 4.5
O=c1cc(-c2cccs2)oc2ccc(Cl)cc12	DAX1 inh-2 5.3
CCc1ccc(Nc2ncnc3nc[nH]c23)cc1	hgDAF-12 ag 11.8, DAX1 inh-2 5.3
N/C(=N\OC(=O)COc1ccccc1)c1ccncc1	DAX1 inh-2 5.3
Cc1ccn2cc(-c3cnoc3C)nc2c1	none
CCOC(=O)N1CCN(C(=O)C[C@H]2C[C@@]3(C(=O)OC)C(=C[C@H](C4CCCC4)O[C@@H]3C)N(Cc3cccc4ccccc34)C2=O)CC1	none (no result: AHR activator, DAX1 inh-2)
Clc1cccc(/C=N/Nc2nc(Cl)nc3ccccc23)c1	hcDAF12 agonist 6.6
COc1ccc(-c2cc(C(=O)N3CCCCCC3)no2)cc1OC	hgDAF-12 ag 10.5
O=[N+]([O-])c1ccc(O)c(/C=N/Nc2nc3ccccc3[nH]2)c1	AHR activator 57.0
Cc1ccc(/C=N/Nc2ncc(Cl)cc2Cl)s1	none
NS(=O)(=O)c1cccc(NC(=O)c2cc(=O)c3ccccc3o2)c1	DAX1 inh-2 4.8
N#Cc1ccc(S(=O)(=O)N2CCCc3nc(-c4ccccc4)ccc32)cc1	none (no result: AHR activator, DAX1 inh-2)
COc1ccc(-c2nc(-c3cccs3)no2)cc1	none
Cc1ccc2[nH]c3c(NCCN4CCOCC4)ncnc3c2c1	none (no result: AHR activator)
C[C@@H](NC(=O)C[C@H]1CC[C@H]2[C@@H](COc3ccc(NC(=O)Nc4ccccc4)cc3C(=O)N2C)O1)c1ccccc1	none (no result: AHR activator, DAX1 inh-2)
Cc1cc(NC(=O)CSc2nc3c(sc4ccccc43)c(=O)n2CCc2ccccc2)n[nH]1	none
O=C(O)C1Cc2[nH]cnc2C(c2ccccc2O)N1 (configuration not stated)	hcDAF12 agonist 6.0
Cc1noc(C)c1COC(=O)c1cc2c(C)nn(-c3ccc(F)cc3)c2s1	none
Cc1ccccc1C(=O)Nc1cc(S(=O)(=O)N2CCCCC2)ccc1N1CCN(C)CC1	DAX1 inh-2 5.0
Cc1nc2ccccc2c2oc(C(=O)NCCN3CCN(C)CC3)cc12	hgDAF-12 ag 12.4
CC(C)(C)c1ccc(-c2cc(C(=O)NNC(=O)Nc3ccccc3)c3ccccc3n2)cc1	hgDAF-12 ag 11.2, DAX1 inh-1 3.9
CC(C1CC1)N(Cc1ccccc1)C(=O)NC(=O)c1ccc(F)cc1 (configuration not stated)	hgDAF-12 ag 12.2
Cc1ccc(S(=O)(=O)Nc2nc3ccccc3nc2N2CCOCC2)cc1	none
O=C(O)C1C2CCC(C2)C1C(=O)Nc1ccccc1 (configuration not stated)	DAX1 inh-2 4.3
COc1ccccc1CC(=O)NC1CC1	none
Cc1cc(C)cc(NCCC#N)c1	none
CCOC(=O)c1ccc(N/C=C/C(=O)C(C)(C)C)cc1	hgDAF-12 ag 13.1
O=C(O)c1ccccc1OCC1CCCO1 (configuration not stated)	none
COc1ccc(-n2ncc3c(=O)n(CC(=O)N(C(C)C)C(C)C)cnc32)cc1	none
CC#CCc1cc2ccccc2c(=O)o1	DAX1 inh-2 4.6
CNC(=S)N(CCc1c(C)[nH]c2ccc(C)cc12)Cc1ccco1	AHR activator 55
CC(C)c1ccc(NC(=O)N(CCc2nc3ccccc3[nH]2)C2CCCC2)cc1	ssDAF-12 act 0.9
CN(C)S(=O)(=O)c1cc(NC(=O)COC(=O)CCc2ccccc2)ccc1Cl	none
Cc1cc(CN(C)C(=O)CCc2nnc(Cc3cccc(C(F)(F)F)c3)o2)on1	none
CC1(C(=O)NCCCN2CCOCC2)Oc2cccnc2NC1=O (configuration not stated)	none
O=C(Nc1ccc(-c2nc3cc(Cl)ccc3o2)cc1)C1CCCO1 (configuration not stated)	AHR activator 55, hgDAF-12 ag 12
Clc1cccc(-c2nc(-c3ccc(-c4nn[nH]n4)cc3)no2)c1	none
Cn1nccc1C(=O)N1CCc2c([nH]c3ccccc23)C1c1ccc(F)cc1 (configuration not stated)	ssDAF-12 act 1.0
Fc1ccc(C2c3[nH]c4ccccc4c3CCN2Cc2ccoc2)cc1 (configuration not stated)	AHR activator 51.1
OCC1OC(n2cnc3c(NCCc4ccccc4)ncnc32)C(O)C1O (configuration not stated)	hgDAF-12 ag 12.7
Cc1cc(C)cc(NCc2cc(=O)oc3cc(C)c(O)cc23)c1	none
C=CCNc1ncnc2c1[nH]c1ccc(C)cc12	AHR activator 104.6
CN(C)c1cc(N/N=C\c2ccccc2)nc(N(C)C)n1	AHR activator 54
CCN1C(=O)[C@H]2[C@@H](c3ccc(-c4ccc(OC)cc4)cc3)N[C@@](CC(C)C)(C(=O)OC)[C@H]2C1=O	none
